Among all 69,000 compounds or so, about 8,600 (12%) showed an effect of 50% or more. The sample as a whole holds a higher share of strong results than the screen did.
tested on: Plasmodium berghei; assay: Screen against P. berghei liver stage (PbLuc), transformed with Luciferase, at 10uM; type: functional, HepG2; details: tested at 10 uM

Row | SMILES | INHIBITION [%]
1 | Cc1cc(N(C)C)nc(C2COCCN2Cc2cscn2)n1 (stereo unspecified) | 45.9
2 | Cc1ccccc1OCCN1CCn2c(C)nnc2C1 | 27.6
3 | COc1cc(N2CCCC(c3ncc[nH]3)C2)ncn1 (stereo unspecified) | 28.4
4 | Cc1cccc(CN2CCC3(CCN(c4ccccn4)C3)C2=O)c1 (stereo unspecified) | 20.7
5 | Clc1ccc(OCCCN2CCOC(Cn3cncn3)C2)cc1 (stereo unspecified) | 66.2
6 | CN(Cc1ccc(C#N)cc1)Cc1noc(C(C)(C)C)n1 | 53.5
7 | O=C(O)C1(Cc2ccccc2Cl)CCN(c2ncnc3[nH]ccc23)CC1 | 43.3
8 | CN(C)S(=O)(=O)N1CCC(c2ccnc(Nc3ccccn3)n2)C1 (stereo unspecified) | 29.5
9 | CC(NC(=O)NCc1ccccn1)c1cccs1 (stereo unspecified) | -5.26
10 | COCc1noc(Cc2c(C)nn(C)c2C)n1 | 28.5
11 | CN(Cc1cccc(O)c1)CC1CCCN(CCc2ccc(Cl)cc2)C1 (stereo unspecified) | 73.5
12 | O=C(c1cn(-c2ccccc2)nn1)N1CCCC(n2cccn2)C1 (stereo unspecified) | -67.3
13 | CCCc1nc(NCCCn2ccnc2)c2c(n1)c(C)nn2CC | 17.7
14 | CN(CC(=O)N1CCC(N(C)c2ccccc2)CC1)c1cnccn1 | 9.9
15 | c1cnnc(N2CCCC(NCc3nnc(-c4ccco4)o3)C2)c1 (stereo unspecified) | 31.8
16 | C=C(C)COc1cccc(CNCCc2c[nH]cn2)c1 | 29.1
17 | Cc1nc(C)n(CC2CCCN2CC(=O)NCCC#N)n1 (stereo unspecified) | 8.38
18 | COc1ccc(OC)c(C2CCN(c3ccc4cc[nH]c4n3)C2)c1 (stereo unspecified) | 79.2

Row | SMILES | INHIBITION [%]
19 | COc1ccc(F)cc1-c1ccccc1CC1CNCCNC1=O (stereo unspecified) | 23.595
20 | CN1CCCC(c2cncc(C(=O)NCc3ccccc3Cl)n2)C1 (stereo unspecified) | -54.1
21 | Cc1noc(C)c1CN1C[C@H]2CNC[C@H]2C1 | -19.2
22 | Cc1nn(C)c2c(=O)n(C(C)C)c(NCC3CCCO3)nc12 (stereo unspecified) | 3.58
23 | CC(C)n1ccnc1CN1CCOC(CC2CCCCC2)C1 (stereo unspecified) | 50
24 | CC(C)Nc1ncc(-c2ccncc2)c([C@@H]2CCCO2)n1 | 11.8
25 | O=C(c1ccco1)N1Cc2cnn(CC3CC3)c2C(COCC2CC2)C1 (stereo unspecified) | 50.4
26 | CC(C)CN1CCC2(Cc3ccccc3NC2=O)C1 (stereo unspecified) | 58.7
27 | CCN1CCOCC12CCN(C(=O)C1CCC1)CC2 | -22.1
28 | Cc1c(C(=O)NCC(C)C)nnn1-c1cccc2c1CCN(CCO)C2 | 45.7
29 | Cc1nc(C(F)(F)F)nc(N2CCC3(CC2)CC(C(=O)O)N(C)C3)c1C (stereo unspecified) | 47.2
30 | Cc1ccc(C(=O)NS(=O)(=O)c2ccccc2Cl)c(=O)[nH]1 | 35.9
31 | CCS(=O)(=O)N1CCCCC1c1nc(C(C)C)no1 (stereo unspecified) | 57.3
32 | COc1cc(CN2CC[C@H](NC(C)=O)[C@@H](O)CC2)ccc1F | -13.7
33 | CC1CCCCN1C(=O)c1ccn(COc2ccc(F)cc2)n1 (stereo unspecified) | -3.11
34 | Cc1ncoc1C(=O)N1C[C@H]2CCC[C@@]2(COCc2cccnc2)C1 | 60.1
35 | COc1ccc(OCc2cc(C(=O)N3C[C@@H](C)O[C@@H](C)C3)n[nH]2)c(Cl)c1 | 44.2
36 | Cc1cnn(C2CN(CC(O)c3ccc(F)cc3)C2)c1 (stereo unspecified) | -30.1

Source: ChEMBL document CHEMBL4513216, “Probing the Open Global Health Chemical Diversity Library for Multistage-Active Starting Points for Next-Generation Antimalarials” (ACS Infect Dis, 2020)
